Screening data: PubChem BioAssay, Paczesny and Yang Labs, IUPUI and University of Michigan
Only a selection was taken, and hits are over-represented in it overall.
ST2 inh – inhibitors of human ST2 (IL1RL1) binding to IL-33, primary screen, biochemical, AlphaLISA; AID 1259354, 2018; 2.3% of 78,000 active; inhibition, % for hits at 17 µM; Interleukin-1 receptor-like 1 (Homo sapiens), Q01638; AlphaLISA ST2-Fc/biotin-IL-33 interaction, 1 h; in the data active means inhibition above about 30%
Target sequence (Q01638 whole entry, looked up): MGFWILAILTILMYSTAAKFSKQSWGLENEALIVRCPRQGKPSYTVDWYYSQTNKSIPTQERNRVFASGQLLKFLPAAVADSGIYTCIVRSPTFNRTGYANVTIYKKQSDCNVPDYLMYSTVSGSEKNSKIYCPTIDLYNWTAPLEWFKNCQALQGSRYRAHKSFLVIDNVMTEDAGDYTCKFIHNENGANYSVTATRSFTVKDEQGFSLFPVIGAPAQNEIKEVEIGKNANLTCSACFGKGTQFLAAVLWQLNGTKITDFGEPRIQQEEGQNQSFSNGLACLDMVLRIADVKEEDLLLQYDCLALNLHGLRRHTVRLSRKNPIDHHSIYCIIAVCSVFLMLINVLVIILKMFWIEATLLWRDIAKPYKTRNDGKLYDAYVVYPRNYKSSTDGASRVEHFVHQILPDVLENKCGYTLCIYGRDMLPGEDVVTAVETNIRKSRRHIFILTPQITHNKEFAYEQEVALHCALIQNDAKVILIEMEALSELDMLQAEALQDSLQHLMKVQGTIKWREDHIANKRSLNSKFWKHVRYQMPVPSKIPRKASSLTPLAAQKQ
Starred values were filed as active, the others as inactive; i = inactive.

SMILES	ST2 inh
CCc1ccc(S(=O)(=O)N=C2C=C(Nc3ccccc3OC)C(=O)c3ccccc32)cc1	95%*
COc1ccc(-n2nc3c(c2NC(=O)c2ccc(OC)cc2OC)CSC3)cc1	i
COc1ccc(CCC(=O)NCCc2cccc(Cl)c2)cc1	i
Cc1c(CN2CCCC(CCC(=O)NCc3ccccc3Cl)C2)cnn1C (configuration not stated)	i
O=C(NCc1ccc(F)cc1)C1CCCN(S(=O)(=O)c2cnc[nH]2)C1 (configuration not stated)	i
CC(=O)c1cccc(NC(=O)CSc2nnc3c4ccccc4n(C(C)C)c3n2)c1	i
Cc1cc(C)c(S(=O)(=O)N2CCN(c3nc(C)cc(Nc4ccccc4)n3)CC2)c(C)c1	i
O=C1CCCN1c1ccccc1O	i
Cc1ccccc1C(=O)N1CCN(c2ccc([N+](=O)[O-])c(NC(C)c3ccccc3)c2)CC1 (configuration not stated)	38%*
CC(=O)OC1c2cc(C)ccc2NC(c2ccc(C)cc2)C1(C)C (configuration not stated)	i
O=C(O)CCC(=O)N1N=C(c2cccs2)CC1c1ccc(F)cc1 (configuration not stated)	i
COc1ccc(NC2CCCN(C3CCN(c4ccccc4C)CC3)C2)cc1OC (configuration not stated)	34%*
Cc1cc(C)n(CCC(=O)NCCc2c[nH]c3ccccc23)c(=O)n1	i
COc1ccc(CNC(=O)[C@H]2O[C@H](CCN3CCN(c4ccccc4)CC3)CC[C@@H]2O)cc1	i
CC(=O)C1=C(C)Nc2nnnn2C1c1ccc(Cl)cc1 (configuration not stated)	i
COc1ccc(N(C)C(=O)CS(=O)(=O)c2cccc3nsnc23)c(OC)c1	i
OC[C@H]1O[C@@H](OCCc2ccccc2)[C@H](O[C@@H]2OC[C@](O)(CO)[C@H]2O)[C@@H](O)[C@@H]1O	i
CN(CC(O)Cn1c2ccccc2c2ccccc21)S(=O)(=O)c1ccc(Br)cc1 (configuration not stated)	i
CC1=NN(c2ccc(Br)cc2)C(=O)/C1=C\c1ccc(-c2cccc([N+](=O)[O-])c2)o1	i
COc1ccc(C=Nc2sc3c(c2C#N)CCCC3)cc1[N+](=O)[O-]	i
COc1ccc(/C=C2\C(=O)N(c3ccccc3)N=C2C)cc1[N+](=O)[O-]	i
CCOC(=O)C(C)Oc1cc2c(C(=O)OC)c(C)oc2cc1Br (configuration not stated)	i
CCOc1ccc(-c2csc(-c3cc4cccc(OC)c4oc3=O)n2)cc1	i
O=C(CCS(=O)(=O)c1cccs1)Nc1ccc(C(=O)Nc2ccc3c(c2)OCO3)cc1	i
O=C(Nc1ccc(F)c(Cl)c1)c1cc(-c2ccc(Br)cc2)on1	i
SMILES	ST2 inh
NS(=O)(=O)c1ccc(CCNC(=O)c2ccc(N3CCOc4ccccc43)s2)cc1	i
COc1ccc(/C=C2/C(=O)N(c3ccc(Cl)c(Cl)c3)N=C2C)cc1[N+](=O)[O-]	i
Cc1ccsc1[C@@H]1CCN(C(=O)c2coc3c2C(=O)CCC3)C[C@H]1O	32%*
Cn1c(=O)[nH]cc(CC(=O)N2CCOC(C(F)(F)F)C2)c1=O (configuration not stated)	i
COc1ccccc1N1CCN(Cc2cc(OC)c(O)c([N+](=O)[O-])c2)CC1	i
Cc1ccc(C)c(S(=O)(=O)N=C(c2ccc(Cl)cc2)N(C)C)c1	78%*
COc1ccc(-c2cnccc2C)c(OC)c1	i
CCCCN(C)CCNS(=O)(=O)c1cc(Br)cc2c1N(C(=O)C1CC1)CC2	i
CC(=O)c1ccc(Oc2ccc(N)cc2)cc1	i
COc1cccc(CNc2ccc3c(c2)ncn3C)c1O	i
CC(C)NC(=O)CCC1=NS(=O)(=O)c2ccccc2N1	i
CC(C)c1ccccc1NC(=O)c1ccccc1C(=O)Nc1ccccc1C(C)C	i
COc1ccccc1CN(Cc1cccnc1)Cc1nccs1	i
CC1=NN(c2ccccc2)C(=O)/C1=C/c1ccccc1OCc1ccc(C(=O)O)cc1	i
CC(C)CSc1nnc2c(n1)[nH]c1ccccc12	32%*
O=C(CC[C@@H]1CNC(=O)[C@@H]2C[C@H](NC(=O)Nc3cccc(Cl)c3)CN12)NC1CC1	i
N#C/C(=C\c1cccs1)c1nc(-c2cccs2)cs1	64%*
COCc1cc(N2CCCC(C(=O)c3ccc(Cl)cc3C)C2)ncn1 (configuration not stated)	i
CC(C)(C)c1ccccc1OCC(O)CN1CCN(Cc2ccc3c(c2)OCO3)CC1 (configuration not stated)	97%*
COc1ccccc1-c1nc2sc3c(c2c(=O)[nH]1)CCCC3	i
COc1ccc(CC(=O)N2CC[C@@H](CC(=O)O)[C@@H](CCN3CCN(c4cccc(C(F)(F)F)c4)CC3)C2)cc1	i
CC(=O)c1ccc(CN(Cc2cnn(C)c2)C2CC2)cc1	i
O=C1C=CC(=NOS(=O)(=O)c2ccc(Cl)cc2)C=C1	48%*
Cc1ccc(N2C(=O)CSC2c2ccccc2Cl)cc1 (configuration not stated)	32%*
CCOc1cc(/C=C(\C#N)c2nc(-c3ccc(OC)c(OC)c3)cs2)ccc1O	i
Cc1ccsc1CN(C)C(=O)C1(Oc2cccnc2C)CCNCC1	i
COc1cc(/C=C2/C(=O)N(c3ccc(Cl)c(Cl)c3)N=C2C)cc(OC)c1OC	55%*
CC1(C(=O)Nc2ccc3c(c2)OC2(CCCCC2)O3)CC1(Cl)Cl (configuration not stated)	i
O=C(NC(NCc1cccnc1)C(Cl)(Cl)Cl)c1ccc(Br)cc1 (configuration not stated)	i
CN(C)c1nccnc1Oc1ccccc1CN1CCOCC1	i
